An excerpt weighted towards active compounds, which were near 3.4% of everything screened.
MITF inh = inhibitors of human MITF. inhibition, % at 2.6 µM. O75030. AlphaScreen MITF homodimerization, bead proximity signal. 650,000 compounds, 0.91% hits. AID 1259374; in the data active = inhibition above about 50%;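 note: 0% = vehicle wells with protein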
TEAD-YAP block = TEAD-YAP interaction inhibition. HEK-TIYL cells, TEAD-Gal4/YAP UAS-luciferase luminescence. 640,000 compounds, 1.4% hits. inhibition, % at 9.12 µM. AID 1259422; in the data active = inhibition above about 32%;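 note: 0% = median of test compound wells and 100% = reference inhibitor wells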
FBW7 act = activators of human E3 ligase FBW7; 650,000 compounds, 0.13% hits; AlphaScreen FBW7–phospho-cyclin E peptide binding, activator screen; Q969H0; normalized activity (activation), % at 26.1 µM; AID 1259310; in the data active = normalized activity above about 1.9%;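 note: purified mutant Fbw7 with reduced substrate affinity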
GPR151 ag = activates the human receptor GPR151; Q8TDV0; PathHunter beta-arrestin GPR151 cells, luminescence; activation, % at 11.2 µM; 650,000 compounds, 1% hits; AID 1508602; in the data active = activation above about 4.9%;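 note: 0% = median of compound wells and 100% = cells with positive control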
Target sequence (Q8TDV0 whole entry, looked up): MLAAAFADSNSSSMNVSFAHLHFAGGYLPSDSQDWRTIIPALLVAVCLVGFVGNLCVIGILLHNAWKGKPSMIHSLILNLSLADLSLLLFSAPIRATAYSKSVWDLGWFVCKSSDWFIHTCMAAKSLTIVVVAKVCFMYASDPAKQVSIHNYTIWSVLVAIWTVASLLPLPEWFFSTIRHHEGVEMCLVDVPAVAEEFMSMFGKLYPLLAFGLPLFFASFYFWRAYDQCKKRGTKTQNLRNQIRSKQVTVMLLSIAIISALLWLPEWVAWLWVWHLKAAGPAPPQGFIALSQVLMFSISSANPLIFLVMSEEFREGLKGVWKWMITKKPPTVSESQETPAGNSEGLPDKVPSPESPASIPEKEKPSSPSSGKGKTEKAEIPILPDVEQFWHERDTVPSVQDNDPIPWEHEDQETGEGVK
GPR151 confirm = confirmation of human GPR151 activators; AID 1508609; activation, % at 11.2 µM; shares compounds with GPR151 ag; GPR151 PathHunter beta-arrestin cells, luminescence, 90 min; % of EA-reagent control over plate median; 6,700 tested, under 10 active;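 active = mean percent activation across replicates above the confirmation screen cutoff of 4.91%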
GPR119 ag = counter-screen for GPR151 activators: effect on human GPR119 | AID 1508611 | activation, % at 11.2 µM | 6,700 compounds, 0.3% hits | GPR119 PathHunter beta-arrestin cells, luminescence, 90 min; 0 = compound-well median, 100 = enzyme-acceptor control | shares compounds with GPR151 ag;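 active = mean percent activation in the counterscreen above 29.09%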;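 note: counterscreen on off-target GPR119 to flag nonselective hits from the GPR151 activator screen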
* marks the source's active call; other numbers are inactive results; x = no result given; ! = not active in a repeat.

SMILES | MITF inh | TEAD-YAP block | FBW7 act | GPR151 ag | GPR151 confirm | GPR119 ag
O=C1CC(NCCCCO)C(=O)N1c1ccc(Br)cc1 (configuration not stated) | 0 | 11 | 0 | 0 | x | x
CCN(CC)c1cc(NCCO)c([N+](=O)[O-])c2nonc12 | 16 | 5 | 0 | 5.9* | -1 | -12
CNC(=O)CC1C(=O)N(C)C(=S)N1NC(=O)c1cccc(F)c1 (configuration not stated) | 13 | -5 | 0 | -1 | x | x
CCOC(=O)c1[nH]c(C)c(C(=O)Nc2ccccc2)c1C | 3 | -14 | 0 | 0 | x | x
Cc1ccc(C2CC3CCC(C2)N3C(=O)c2cscn2)cc1 (configuration not stated) | 5 | 1 | 0 | -1 | x | x
O=C1CCC([N+](=O)[O-])C(c2ccc3c(c2)OCO3)N1 (configuration not stated) | -6 | -2 | 0 | 7.7* | 0 | 13
CCCCNC(=O)CCCCCn1c(=O)[nH]c2cc(OC)c(OC)cc2c1=O | -9 | 2 | 0 | 0 | x | x
CN1CCC(CNC(=O)c2cccc(Cl)c2)CC1 | -2 | 1 | 0 | -1 | x | x
O=C1OC(c2ccccc2Br)=N/C1=C\c1ccc(I)cc1 | 13 | 6 | 0 | 5.3* | -1 | -11
COc1ccc(S(=O)(=O)/N=C2/NC(=O)/C(=C\c3ccco3)S2)cc1 | 14 | 6 | 0 | 7.4* | -1 | -1
CC(C)CC(NC(=O)c1ccccc1)C(=O)OCc1ccccc1 (configuration not stated) | 15 | 4 | 0 | 5.6* | -1 | -4
COc1ccccc1C(=O)Nc1ccccc1-c1nnn(CC(=O)NCc2ccco2)n1 | 3 | 10 | 0 | 5.3* | 0 | -6
CN(C)c1cccc2c(S(=O)(=O)Nc3nccnc3-c3ccc(C=O)cc3)cccc12 | 2 | 2 | 0 | 5.9* | 2 | -7
Cc1ncn(-c2ccc(Nc3ncc4cccc(C)c4n3)cc2)n1 | -10 | -11 | 0 | 4 | x | x
O=C(c1cc2ccccc2oc1=O)N(Cc1cccc(F)c1)CC1CCCO1 (configuration not stated) | 10 | 4 | 0 | 0 | x | x
COc1ccc(CCN2CCC(NCc3cccc(N(C)C)c3)CC2)cc1 | 13 | 5 | 0 | 5.5*! | 0 | -4
COc1cc2c(cc1OC)[C@@H](c1ccccc1)CN(C)CC2 | 24 | 2 | 0 | 7.5* | 0 | -8
COc1ccc(CC2(CCC(=O)N(C)CCn3nc(C)cc3C)CCC(=O)N2)c(F)c1 (configuration not stated) | 1 | -4 | 0 | 3 | x | x
CN(C)c1ccc(C2C(C#N)=C(N)N(c3ccc(Br)cc3F)C3=C2C(=O)CCC3)cc1 (configuration not stated) | 11 | -9 | 0 | 2 | x | x
CC(C)=CC(=O)N1CCC(Oc2ccc(C(=O)NCCc3ccccc3)cc2)CC1 | 2 | -7 | 0 | -1 | x | x
O=C(c1ccc([N+](=O)[O-])cc1)N1CCC(n2nnc3cc(C(F)(F)F)ccc32)CC1 | 17 | 0 | 0 | 0 | x | x
O=[N+]([O-])c1ccccc1CNc1ccc(F)c(Cl)c1 | 7 | -10 | 0 | 5.9* | 0 | 0
Cc1cc(C)cc(NC(=O)NC2CCNCC2)c1 | 2 | -1 | 0 | 8.2* | 0 | -3
O=S(=O)(c1ccc(F)c(Cl)c1)N1CCCC(N2CCOCC2)C1 (configuration not stated) | -3 | 7 | 0 | 12* | 1 | 5
CS(=O)(=O)N1CCN(c2ccc(C(=O)N3CCOCC3)cc2[N+](=O)[O-])CC1 | 13 | 5 | 1 | 7.6* | 0 | 1
SMILES | MITF inh | TEAD-YAP block | FBW7 act | GPR151 ag | GPR151 confirm | GPR119 ag
CC[n+]1c(I)ccc2cc(OC)ccc21 | -1 | -2 | 0 | 2 | x | x
CC1=C(C(=O)OC2CCCCCC2)C(c2ccc3c(c2)OCO3)C2=C(CCCC2=O)N1 (configuration not stated) | 2 | -7 | 0 | -1 | x | x
COc1ccc(-n2nc(C(=O)NCc3ccc(F)cc3)c3ccccc3c2=O)cc1 | 13 | 5 | 0 | 2 | x | x
O=S(=O)(NCC(c1ccco1)S(=O)(=O)c1ccc(F)cc1)c1cccs1 (configuration not stated) | -5 | 3 | 0 | 11* | 0 | -4
Cc1ccc(Cl)c(NC(=O)C2CCN(c3nc(C)cc(C)n3)CC2)c1 | 6 | -6 | 0 | 2 | x | x
Cc1cccc(NC(=O)c2ccccc2NC(=O)c2cccs2)c1 | -5 | -3 | 0 | -1 | x | x
COc1cccc(Nc2nnc(-c3cc4ccc(O)cc4oc3=O)s2)c1 | 3 | -3 | 0 | 5.8* | -1 | -15
CC1=C(C(=O)OCc2ccccc2)C(c2ccc(C)s2)c2c([nH]c(=O)[nH]c2=O)N1 (configuration not stated) | 5 | 14 | 0 | 0 | x | x
COc1ccc(CCNc2nc(Nc3ccc(-n4ccnc4)cc3)nc3c2ncn3C2CCCCC2)cc1 | 16 | 13 | 0 | 6.1* | 0 | 2
CC(=O)Oc1ccc(/C=C2\N=C(c3cccc(C)c3)OC2=O)cc1OC(C)=O | 0 | 2 | 0 | 7.6* | 2 | 1
Cc1cccc(C)c1NC(=O)COC(=O)/C=C/c1ccc(Br)o1 | 2 | 10 | 0 | 2 | x | x
O=P(CCO)(c1ccccc1)c1ccccc1 | 17 | 1 | 0 | -2 | x | x
COc1ccc(/C(=N/O)C(C)(C)NO)cc1 | -2 | 7 | 0 | 5.1* | -1 | -2
COc1ccc(C(C)NC(=O)Cc2ccccc2)cc1OC (configuration not stated) | 9 | -1 | 0 | -1 | x | x
COc1cc(OC)cc(-c2nnc(SCC(=O)c3cccc([N+](=O)[O-])c3)o2)c1 | 11 | -3 | 0 | 7.2* | -1 | -16
O=C1NC(c2cccnc2)C(C(=O)c2cccs2)=C1O (configuration not stated) | 27 | 0 | 0 | 6.1* | -1 | -12
COc1ccc(C2CC(=O)C3=C(C2)NC(C)=C(C(=O)OCc2ccccc2)C3c2ccncc2)cc1 (configuration not stated) | -2 | 3 | 0 | -1 | x | x
O=C(NS(=O)(=O)c1ccccc1)c1ccccc1O | -11 | 2 | 0 | 5.6* | 0 | -5
CCCCNC(=S)NNC(=O)C(=O)NNC(=S)NCCCC | 24 | 5 | 0 | 6.4* | 0 | 5
CN1CCN(Cc2cnn(-c3ccc(Cl)cc3)c2)CC1CCO (configuration not stated) | -2 | -8 | 0 | 5 | x | x
O=C(N1CCCC1)N1c2ccccc2Sc2ccccc21 | 12 | 29 | 1 | -1 | x | x
O=C(CSc1nc2ccccc2s1)N/N=C\c1ccccc1O | 5 | -3 | 0 | -1 | x | x
CCCCCOC(=O)C1=C(C)NC2=C(C(=O)CC(C)(C)C2)C1c1ccccc1[N+](=O)[O-] (configuration not stated) | 6 | 8 | 0 | 1 | x | x
Cc1ccc(Cl)c2cccnc12 | 8 | 8 | 0 | 0 | x | x
CCN1c2ccccc2-c2c(ssc2=S)C1(C)C | 17 | 3 | -1 | -1 | x | x
COc1ccc(CN2CCN(CCCc3ccccc3)C(CCO)C2)cc1OC (configuration not stated) | 7 | 2 | 0 | 0 | x | x

Compound activity as filed in PubChem BioAssay.
